The nature of assay [1]: ATG_CMV_CIS: Attagene CIS-FACTORIAL HepG2 Assay for human CMV (Internal Marker) (AID 2282928).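 Further: endpoint acts as a background internal control marker rather than a target.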 To be noted: HepG2 CMV promoter reporter, transcription factor profiling; actives raise or lower the signal. In short, it runs like this:
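After transient transfection of HepG2 with reporter transcription units driven by cis-regulatory promoters, cells receive test chemical for 24 h. Labeled reporter amplicons, digested with HpaI, are sized and quantified by capillary electrophoresis against DMSO.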

Assay [2] can be described thus: ATG_DR4_LXR_CIS: Attagene CIS-FACTORIAL HepG2 Assay for human Liver X Receptor (LXR), DR4 submotif (AID 2282929). Conditions: HepG2 Attagene DR4 cis-reporter, mRNA transcription; actives raise or lower the signal. In short, it runs like this: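 Cells were transfected with multiple reporter transcription units, exposed to chemicals for 24 hours, then lysed for RNA. Reporter mRNA induction was measured by RT-PCR with capillary electrophoresis detection and fitted in both directions relative to DMSO.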

The target of assay [3] is Aryl hydrocarbon receptor (Homo sapiens) (UniProt P35869). Briefly: ATG_Ahr_CIS: Attagene CIS-FACTORIAL HepG2 Assay for human Aryl Hydrocarbon Receptor (Ahr) (AID 2282930). Conditions: HepG2 AhR cis-factorial reporter transcription; actives raise or lower the signal. In short, it runs like this:
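Read-out: reporter mRNA quantified by RT-PCR with fluorescent primer extension and capillary electrophoresis. Human HepG2 liver cells carried transfected cis-promoter reporter units and were exposed to chemical for 24 h; gain or loss fitted relative to DMSO.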

Assay [4] in a line: ATG_AP_1_CIS: Attagene CIS-FACTORIAL HepG2 Assay for human Activator Protein 1 (AP-1) (AID 2282931). Conditions: HepG2 Attagene cis-factorial AP-1 reporter mRNA; actives raise or lower the signal. In short, it runs like this:
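Endogenous transcription-factor activity in human HepG2 liver cells is read through a cis-promoter reporter transcript, sampled 24 h after dosing. Detection uses RT-PCR with capillary electrophoresis; values come from bidirectional fitting relative to DMSO.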

The nature of assay [5]: ATG_AP_2_CIS: Attagene CIS-FACTORIAL HepG2 Assay for human Activator Protein 2 (AP-2) (AID 2282932). Conditions: HepG2 AP-2 cis-reporter, Attagene transcription factor profiling; actives raise or lower the signal. In short, it runs like this:
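HepG2 cells transiently transfected with cis-element reporter units and exposed for 24 h. Reporter mRNA measured by RT-PCR, FAM labelling, HpaI digestion and capillary electrophoresis. Changes in either direction fitted relative to DMSO.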

Assay [6] in a line: ATG_BRE_CIS: Attagene CIS-FACTORIAL HepG2 Assay for human Bone Morphogenetic Protein (BMP) Response Element (BRE) (AID 2282933). Conditions: HepG2 BMP response element reporter, Attagene transcription factor profiling; actives raise or lower the signal. In short, it runs like this: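 HepG2 cells transiently transfected with CIS reporter units (endogenous TF activity, BMP response element), dosed 24 h. Reporter mRNA quantified by RT-PCR, fluorescent labelling and capillary electrophoresis; bidirectional fit vs DMSO baseline.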

Assay [7] deals with Transcription factor E2F1 (Homo sapiens) (UniProt Q01094). Briefly: ATG_E2F_CIS: Attagene CIS-FACTORIAL HepG2 Assay for human E2F Transcription Factor 1 (AID 2282935). To be noted: HepG2 Attagene cis-reporter, E2F reporter RNA transcripts; actives raise or lower the signal. The method in brief:
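Endogenous E2F1 activity read through cis-promoter reporter units transfected into HepG2. After 24 h compound treatment, reporter mRNA measured by RT-PCR, HpaI digestion and capillary electrophoresis. Bidirectional fit versus DMSO.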

Assay [8] in a line: ATG_M_61_CIS: Attagene CIS-FACTORIAL HepG2 Assay for M61 Transcription Factor (Internal Marker) (AID 2282937). Conditions: HepG2 Attagene CIS-FACTORIAL M61 internal marker reporter; actives raise or lower the signal. The method in brief:
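Cells were transfected with reporter units under cis-regulatory promoters, treated with chemicals for 24 h, then lysed for RNA. Reporter transcripts were quantified by RT-PCR and capillary electrophoresis, and activity was fitted bidirectionally against DMSO.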

Assay [9] in a line: ATG_EGR_CIS: Attagene CIS-FACTORIAL HepG2 Assay for human Early Growth Response 1 (EGR1) (AID 2282938). Conditions: HepG2 Attagene CIS-FACTORIAL EGR reporter mRNA; actives raise or lower the signal. In short, it runs like this:
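Endogenous TF activity in HepG2 liver cells was gauged through cis-promoter reporter constructs transiently transfected. After 24 h dosing, reporter mRNA was quantified by RT-PCR and capillary electrophoresis, and curves fitted in both directions versus DMSO.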

A short description of assay [10]: ATG_M_19_CIS: Attagene CIS-FACTORIAL HepG2 Assay for M19 Transcription Factor (Internal Marker) (AID 2282939). To be noted: HepG2 Attagene CIS-FACTORIAL M19 internal marker reporter; actives raise or lower the signal. In short, it runs like this: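 HepG2 cells transiently transfected with cis-regulated multiplexed reporter units, dosed 24 h. Reporter mRNA quantified by RT-PCR and capillary electrophoresis; internal background marker fitted bidirectionally versus DMSO.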

The nature of assay [11]: ATG_FoxO_CIS: Attagene CIS-FACTORIAL HepG2 Assay for human Forkhead box O (FoxO) (AID 2282943). To be noted: HepG2 Attagene cis-reporter, FoxO element, mRNA; actives raise or lower the signal. In short, it runs like this: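 Read-out: fluorescence of 6-FAM-labelled reporter cDNA fragments resolved by capillary electrophoresis. Transiently transfected HepG2 cells were dosed for 24 h; activity fitted in both directions relative to DMSO controls.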

The nature of assay [12]: ATG_GATA_CIS: Attagene CIS-FACTORIAL HepG2 Assay for human GATA Binding Protein (AID 2282944). To be noted: HepG2 GATA cis-element reporter, Attagene multiplex mRNA; actives raise or lower the signal. In short, it runs like this:
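HepG2 cells transiently transfected with multiplexed cis-element reporter units measure endogenous GATA activity; after 24 h compound exposure, reporter mRNA quantified by RT-PCR and capillary electrophoresis. Changes fitted in both directions vs DMSO.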

Assay [13] in a line: ATG_GLI_CIS: Attagene CIS-FACTORIAL HepG2 Assay for human Zinc Finger Protein GLI1 (AID 2282945). Conditions: HepG2, Attagene cis-factorial reporter mRNA, GLI element; actives raise or lower the signal. The method in brief:
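Transiently transfected HepG2 cells report endogenous transcription factor activity via cis-element-driven reporter units. After 24 h compound exposure, reporter mRNA was measured by RT-PCR with capillary electrophoresis; bidirectional fitting against DMSO baseline.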

In assay [14] the target is CCAAT/enhancer-binding protein beta (Homo sapiens) (UniProt P17676). Briefly: ATG_C_EBP_CIS: Attagene CIS-FACTORIAL HepG2 Assay for human CCAAT/Enhancer Binding Protein (C/EBP) beta (AID 2282927). Conditions: HepG2 Attagene cis-factorial transcription factor reporter; actives raise or lower the signal. The method in brief:
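Transiently transfected HepG2 (MRTU library, endogenous TF-driven promoters); 24 h dosing; total RNA → oligo(dT) RT → PCR → 6-FAM primer extension → HpaI digest → CE; fit bidirectionally vs DMSO.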

The target in assay [15] is Retinoic acid receptor alpha (Homo sapiens) (UniProt P10276). Briefly: ATG_DR5_RAR_CIS: Attagene CIS-FACTORIAL HepG2 Assay for human Retinoic Acid Receptor Alpha (RARE), DR5 submotif (AID 2282934).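 On AC50: reporter responds to endogenous RAR alpha beta and gamma in HepG2 not RARA alone.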 Conditions: HepG2 Attagene cis-factorial RARE DR5 reporter, mRNA; actives raise or lower the signal. The method in brief:
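Read-out: DR5-driven reporter transcript measured by RT-PCR, 6-FAM primer extension, HpaI digest and capillary electrophoresis. Human HepG2 liver cells carry transiently transfected cis-element reporter constructs; dosing lasts 24 h. Gain or loss of signal fitted against DMSO baseline.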

In assay [16] the target is Hepatocyte nuclear factor 3-beta (Homo sapiens) (UniProt Q9Y261). Briefly: ATG_FoxA2_CIS: Attagene CIS-FACTORIAL HepG2 Assay for human Forkhead box A2 (FOXA2) (AID 2282942). Conditions: HepG2 cis-reporter transcription factor activity, 24 h; actives raise or lower the signal. In short, it runs like this: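 Endogenous transcription factor activity was read in HepG2 cells carrying transiently transfected cis-promoter reporter units. After 24 h dosing, reporter mRNA was quantified by RT-PCR and capillary electrophoresis, and values fitted bidirectionally versus DMSO.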
Chain of Hepatocyte nuclear factor 3-beta (Homo sapiens) (Q9Y261 whole entry, looked up): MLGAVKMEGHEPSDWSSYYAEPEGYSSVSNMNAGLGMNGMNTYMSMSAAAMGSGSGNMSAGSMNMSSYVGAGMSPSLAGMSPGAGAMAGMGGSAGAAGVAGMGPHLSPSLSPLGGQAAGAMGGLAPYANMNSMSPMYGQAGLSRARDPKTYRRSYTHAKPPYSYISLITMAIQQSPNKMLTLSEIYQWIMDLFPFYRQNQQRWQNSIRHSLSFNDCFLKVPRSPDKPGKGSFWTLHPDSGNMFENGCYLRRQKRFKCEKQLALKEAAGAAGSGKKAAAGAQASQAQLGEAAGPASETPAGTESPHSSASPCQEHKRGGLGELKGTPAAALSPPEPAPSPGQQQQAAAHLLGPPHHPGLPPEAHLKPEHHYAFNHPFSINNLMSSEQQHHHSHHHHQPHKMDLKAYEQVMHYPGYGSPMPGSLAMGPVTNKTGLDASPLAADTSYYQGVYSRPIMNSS

A short description of assay [17]: ATG_E_Box_CIS: Attagene CIS-FACTORIAL HepG2 Assay for human Enhancer Box (E-box) (AID 2282936). Conditions: HepG2 E-box cis-reporter transcription, actives raise or lower the signal. In short, it runs like this:
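HepG2 cells transiently transfected with multiplexed cis-element reporter units, dosed 24 h; reporter mRNA quantified by RT-PCR, 6-FAM labelling, HpaI digestion and capillary electrophoresis. E-box (USF1) signal fitted bidirectionally vs DMSO.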

Assay [18] is described as follows: ATG_Ets_CIS: Attagene CIS-FACTORIAL HepG2 Assay for human Erythroblast Transformation Specific (ETS) (AID 2282941). Conditions: HepG2 ETS cis-reporter transcription, actives raise or lower the signal. The method in brief:
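Human HepG2 hepatoma cells were transiently transfected with promoter-driven reporter constructs and treated for 24 hours. Reporter transcripts were quantified by RT-PCR with fluorescent primer extension; bidirectional curve fitting used DMSO as reference.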

Assay [19] concerns the target Bile acid receptor (Homo sapiens) (UniProt Q96RI1). Description: ATG_IR1_CIS: Attagene CIS-FACTORIAL HepG2 Assay for human Nuclear Receptor Subfamily 1 Group H Member 4 (NR1H4), IR1 submotif (AID 2282946). To be noted: IR1 reporter transcription, actives raise or lower the signal. In short, it runs like this:
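HepG2 cells transiently transfected with multiple cis-promoter-driven reporter units to measure endogenous transcription factor activity; 24 h exposure. Reporter mRNA read by RT-PCR, FAM labelling, HpaI digestion and capillary electrophoresis. Bidirectional fit versus DMSO.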

Calls of active or inactive are those of the source. How the source made its calls: active means hit-call score of the fitted dose curve at least 0.9, where 1 is the maximum; inactive means score below 0.9.

Drawing on PubChem BioAssay (EPA / NIEHS), this text covers outcome and AC50 for five compounds.

Usually AC50 stands for the midpoint of the concentration-response curve, whichever way the signal moves.

Chain of Retinoic acid receptor alpha (Homo sapiens) (P10276 whole entry, looked up): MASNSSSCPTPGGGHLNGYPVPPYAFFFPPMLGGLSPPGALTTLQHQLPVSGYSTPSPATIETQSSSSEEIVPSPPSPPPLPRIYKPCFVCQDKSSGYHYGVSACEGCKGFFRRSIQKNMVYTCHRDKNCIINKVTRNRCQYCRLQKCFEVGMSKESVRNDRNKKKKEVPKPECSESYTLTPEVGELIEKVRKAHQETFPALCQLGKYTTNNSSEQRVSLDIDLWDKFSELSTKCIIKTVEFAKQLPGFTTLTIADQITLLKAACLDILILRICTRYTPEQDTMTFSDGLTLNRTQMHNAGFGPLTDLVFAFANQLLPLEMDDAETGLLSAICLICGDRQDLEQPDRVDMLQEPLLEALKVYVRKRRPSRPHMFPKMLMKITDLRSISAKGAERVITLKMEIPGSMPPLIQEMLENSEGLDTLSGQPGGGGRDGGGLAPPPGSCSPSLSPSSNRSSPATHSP
Chain of Aryl hydrocarbon receptor (Homo sapiens) (P35869 whole entry, looked up): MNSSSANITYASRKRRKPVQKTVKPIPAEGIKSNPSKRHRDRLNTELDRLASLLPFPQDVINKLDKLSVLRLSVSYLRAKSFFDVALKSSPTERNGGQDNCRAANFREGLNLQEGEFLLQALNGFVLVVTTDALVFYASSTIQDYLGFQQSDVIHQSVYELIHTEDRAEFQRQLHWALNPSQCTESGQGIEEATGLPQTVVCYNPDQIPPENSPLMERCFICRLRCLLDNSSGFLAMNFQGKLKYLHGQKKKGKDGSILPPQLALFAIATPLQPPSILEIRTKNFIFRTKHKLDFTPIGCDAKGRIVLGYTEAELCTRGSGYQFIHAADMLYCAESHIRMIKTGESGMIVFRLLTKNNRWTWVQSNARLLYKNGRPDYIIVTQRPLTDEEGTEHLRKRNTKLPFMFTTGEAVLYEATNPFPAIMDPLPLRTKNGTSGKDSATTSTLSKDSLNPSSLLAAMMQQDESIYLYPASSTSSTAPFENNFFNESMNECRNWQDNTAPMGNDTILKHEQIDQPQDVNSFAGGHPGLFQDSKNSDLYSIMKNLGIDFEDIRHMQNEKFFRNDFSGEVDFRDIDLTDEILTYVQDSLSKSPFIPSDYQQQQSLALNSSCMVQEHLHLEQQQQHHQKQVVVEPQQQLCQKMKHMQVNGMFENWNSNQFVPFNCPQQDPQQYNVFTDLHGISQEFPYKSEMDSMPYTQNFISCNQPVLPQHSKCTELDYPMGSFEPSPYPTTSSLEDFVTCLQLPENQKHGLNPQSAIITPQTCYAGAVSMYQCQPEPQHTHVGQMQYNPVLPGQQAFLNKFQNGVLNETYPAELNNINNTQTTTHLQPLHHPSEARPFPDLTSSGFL
Chain of Transcription factor E2F1 (Homo sapiens) (Q01094 whole entry, looked up): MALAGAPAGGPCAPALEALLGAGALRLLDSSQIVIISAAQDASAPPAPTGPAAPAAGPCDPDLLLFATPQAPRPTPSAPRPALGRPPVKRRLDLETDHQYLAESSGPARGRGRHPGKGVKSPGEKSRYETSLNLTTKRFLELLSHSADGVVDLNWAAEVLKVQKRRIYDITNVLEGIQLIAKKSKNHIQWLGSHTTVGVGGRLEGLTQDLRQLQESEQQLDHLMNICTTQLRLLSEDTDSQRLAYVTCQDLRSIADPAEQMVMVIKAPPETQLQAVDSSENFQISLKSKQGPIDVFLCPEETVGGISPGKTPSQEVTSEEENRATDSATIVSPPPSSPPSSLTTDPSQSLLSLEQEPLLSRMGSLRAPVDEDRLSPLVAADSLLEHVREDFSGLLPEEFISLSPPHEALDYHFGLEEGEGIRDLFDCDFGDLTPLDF
Chain of CCAAT/enhancer-binding protein beta (Homo sapiens) (P17676 whole entry, looked up): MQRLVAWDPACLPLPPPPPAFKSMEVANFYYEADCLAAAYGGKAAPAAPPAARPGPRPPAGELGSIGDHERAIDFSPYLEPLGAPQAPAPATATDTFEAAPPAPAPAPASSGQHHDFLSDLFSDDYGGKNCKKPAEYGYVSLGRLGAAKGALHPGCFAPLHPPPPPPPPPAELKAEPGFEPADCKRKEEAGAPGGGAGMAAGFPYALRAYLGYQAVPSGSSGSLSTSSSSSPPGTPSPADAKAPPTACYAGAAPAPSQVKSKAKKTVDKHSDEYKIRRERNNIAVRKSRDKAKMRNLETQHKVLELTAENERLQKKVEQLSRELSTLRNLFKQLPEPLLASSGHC
Chain of Bile acid receptor (Homo sapiens) (Q96RI1 whole entry, looked up): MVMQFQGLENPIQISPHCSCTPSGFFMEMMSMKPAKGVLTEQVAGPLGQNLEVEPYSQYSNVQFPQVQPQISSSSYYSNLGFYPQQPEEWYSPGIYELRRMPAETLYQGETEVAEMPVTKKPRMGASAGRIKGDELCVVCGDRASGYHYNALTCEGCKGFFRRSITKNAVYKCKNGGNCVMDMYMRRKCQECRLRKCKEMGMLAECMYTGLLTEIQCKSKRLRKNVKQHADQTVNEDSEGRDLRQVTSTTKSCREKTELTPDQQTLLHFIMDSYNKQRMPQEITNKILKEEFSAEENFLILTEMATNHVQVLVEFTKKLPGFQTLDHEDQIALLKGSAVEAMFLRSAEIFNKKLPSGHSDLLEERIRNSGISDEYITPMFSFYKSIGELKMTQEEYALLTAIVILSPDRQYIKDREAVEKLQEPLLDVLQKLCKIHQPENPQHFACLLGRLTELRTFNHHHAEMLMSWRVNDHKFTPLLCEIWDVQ

With `O=c1[nH]c(=O)c2cn[nH]c2[nH]1`, the compound was classed as inactive in assay [1], in assay [2], in assay [3], in assay [4], in assay [5] and in [6]. Moreover, the outcome in assay [7], in assay [8], in assay [9], in assay [10], in [11] and in assay [12] was inactive. Moreover, the compound was classed as inactive in assay [13].

With `CCCC(=O)C(CC)Sc1ccoc1C` (configuration not stated), the outcome in [14], in assay [1], in [2], in [5], in [6] and in assay [15] was inactive. In addition, the compound was called inactive in assay [7], in [8], in assay [9], in assay [10], in assay [16] and in [11]. Also, the compound was called inactive in [12] and in assay [13]. For the same compound, the concentration at half-maximal activity (AC50) in [4] was 26.5 µM (active).

Regarding `CCc1ccc(O)cc1`, the result in assay [14], in [1], in assay [2], in [4], in assay [5] and in [6] was inactive. Besides, the compound was called inactive in [15], in assay [7], in assay [17], in assay [9], in [18] and in [11]. The compound was called inactive in [12] and in [13]. Further, in assay [3], the AC50 is 68.7 µM (active).

Take `CC(C)(C)C1=CC(=O)C(C(C)(C)C)=CC1=O`: the result in assay [14], in assay [3], in assay [4], in assay [5], in assay [6] and in assay [7] was inactive. Moreover, the result in assay [17], in [8], in [10], in [16] and in [19] was inactive. Also, the AC50 was 87.6 µM (active) in assay [1]; 50 µM (active) in assay [2]; 26.8 µM (active) in [15]; 50 µM (active) in [9]; 50 µM (active) in [11]; 68.3 µM (active) in assay [12]. Besides, the AC50 in assay [13] is 81.7 µM (active).

On to `C=Cc1ccc(C(C)(C)C)cc1`, for which the result in assay [14], in assay [1], in assay [2], in assay [3], in assay [4] and in assay [5] was inactive. Further, the compound was called inactive in assay [6], in assay [17], in [8], in [9], in assay [10] and in assay [18]. In addition, the call in [16], in [11] and in assay [19] was inactive. Besides, in [15], the concentration at half-maximal activity (AC50) is 76.1 µM (active).
